According to PubChem BioAssay (NCATS):
Records with an inconclusive call do not appear. Active and inactive are the calls of the source. Unless noted, the call rests on the fitted dose curve; in most records, active means well fitted curve in the direction sought with a large enough effect; inconclusive means small, poorly fitted or top-dose-only effect, or another doubt; inactive means no such curve, though single readings can be large; an effect the other way counts as inactive or inconclusive.

Tests used:
[1] = target: Peroxisome proliferator-activated receptor alpha (Homo sapiens) (UniProt Q07869); assay: qHTS assay for small molecule agonists of the peroxisome proliferator-activated receptor alpha (PPARalpha) signaling pathway (AID 651778); conditions: PathHunter PPARalpha complementation, chemiluminescence, 6 h; max response: stronger effect = higher value; further: % of control where 0% means no effect
Summary of the method: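 Cells plated at 2,000/well and held overnight at 37 C, 5% CO2, then compound added by pin tool for 6 hr; after PathHunter detection reagent and 60 min at room temperature, chemiluminescence from enzyme complementation was read.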

[2] = qHTS assay for cell viability of HEK293 cells (AID 743288); conditions: ATP luminescence (CellTiter-Glo), 18 h; max response: stronger effect = lower value; further: on the % scale 0 is the no-effect control and ±100 the full control effect; nearly all actives have a fitted effect of over 50% in size
Summary of the method: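 After 18 h compound exposure at 37 C, parental HEK293 cells (2,000/well) are lysed with CellTiter-Glo and luminescence is read following 30 min at room temperature.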

[3] = qHTS assay for small molecule activators of the human pregnane X receptor (PXR) signaling pathway (AID 720659; call rule not given here; further: 0% is about no effect)

Measured: max response

Chain of Peroxisome proliferator-activated receptor alpha (Homo sapiens) (Q07869 whole entry, looked up): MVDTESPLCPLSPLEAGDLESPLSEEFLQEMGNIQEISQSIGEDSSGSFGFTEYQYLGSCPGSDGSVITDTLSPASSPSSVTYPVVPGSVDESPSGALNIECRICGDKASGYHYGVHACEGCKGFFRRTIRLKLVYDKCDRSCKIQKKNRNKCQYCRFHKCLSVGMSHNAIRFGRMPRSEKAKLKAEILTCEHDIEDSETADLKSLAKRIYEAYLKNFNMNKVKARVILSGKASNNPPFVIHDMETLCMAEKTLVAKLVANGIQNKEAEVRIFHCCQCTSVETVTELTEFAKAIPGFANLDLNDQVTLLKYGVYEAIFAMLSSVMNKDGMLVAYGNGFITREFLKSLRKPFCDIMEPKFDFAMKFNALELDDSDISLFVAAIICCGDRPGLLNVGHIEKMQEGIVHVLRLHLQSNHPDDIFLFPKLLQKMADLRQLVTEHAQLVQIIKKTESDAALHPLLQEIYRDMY

CC1CCC(C(C)C)C(O)C1 (stereo not drawn)
inactive: [1] -0.619% | [2] -1.68% | [3]
